This is an account of results in PubChem BioAssay AID1259417 (TB Discovery Research, Infectious Disease Research Institute, 2018).

The assay is described as follows: M. tuberculosis growth inhibition, HTS (AID 1259417).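 Note: bacteria grown with compound for 5 days at 37 °C.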 The conditions noted are these: stronger effect = higher value, concentration not given here.
[1] abbreviates: M. tuberculosis DsRed fluorescence growth inhibition.
The mark [2] stands for this setting: M. tuberculosis growth inhibition.

A word on the inhibition: it is the change of the read-out against control, counted positive when it falls.

About 760 (69%) of roughly 1,100 compounds were called active. The rule behind the calls is not given here. So high a share suggests a set chosen from earlier hits. This is one part of the list.

Consider `O=C(Nc1nc(SCc2ccc(F)cc2)ns1)c1cc(F)c(F)cc1Cl`, for which the inhibition is, setting by setting: under setting [1], 7.63% (inactive); under setting [2], 5.06%.

Consider `CCOC(=O)CSc1n[nH]c(-c2ccc(Cl)cc2)n1`, for which the inhibition runs as follows: under setting [1], 17.9% (active); under setting [2], 58%.

Turning to `CCN1CCN(c2ccc(NC(=O)CC34CC5CC(CC(C5)C3)C4)cc2Cl)CC1`, the inhibition under setting [1] is 32.7% (active) and the inhibition under setting [2] came to 46.9%.

In the case of `CC(=O)c1ccc(NC(=O)NC(C)C23CC4CC(CC(C4)C2)C3)cc1` (stereo unspecified), the inhibition reads like this: under setting [1], 98.3% (active); under setting [2], 94.8%.

As to `N#CC(=CNc1ccccc1)c1nc2ccccc2[nH]1`, the inhibition under setting [1] was 34.4% (active) and the inhibition under setting [2] worked out at 48.7%.

Consider `CCOC(=O)C(C)Sc1nnc(NC(=O)c2ccc(C)c([N+](=O)[O-])c2)s1` (stereo unspecified), for which the inhibition is -5.3% (inactive) under setting [1] and 0.339% under setting [2].

Turning to `N#Cc1ccc(-c2ccc(OCC(=O)Nc3cccnc3)cc2)cc1`, the inhibition under setting [1] was 43% (active) and the inhibition under setting [2] stood at 88.1%.

In the case of `CC12CCC(C(=O)Nc3ccc(OC(F)(F)F)cc3)(CC1=O)C2(C)C` (stereo unspecified), the inhibition is 94.8% (active) under setting [1] and 81.6% under setting [2].

`O=C1c2ccccc2C(=O)N1CCCCN(C(=O)c1cc([N+](=O)[O-])cc([N+](=O)[O-])c1)c1ccc(Cl)cc1`: the inhibition by setting is: under setting [1], 97.2% (active); under setting [2], 92.5%.

Take `COC(=O)CSc1nc(-c2ccccc2)c2c(c1C#N)CCCC2`: the inhibition is, setting by setting: under setting [1], -3.83% (inactive); under setting [2], -16.2%.

With `COC(=O)c1ccc(NC(=O)CSc2nc(-c3cccc(C)c3)ns2)cc1`, the inhibition is, setting by setting: under setting [1], 15.3% (active); under setting [2], 38.3%.

In the case of `COc1ccc(-c2nsc(SCC(=O)NCC3CCCO3)n2)cc1` (stereo unspecified), the inhibition is 95.7% (active) under setting [1] and 76.1% under setting [2].

Consider `Cc1ccc(NC(=O)N2CCC(c3nc4c(nnn4Cc4cccc(Cl)c4)c(=O)[nH]3)CC2)cc1`, for which the inhibition was 97.3% (active) under setting [1] and 99.6% under setting [2].

For the compound `Cc1ccc(C)c(-c2nnc(NC(=O)C3=COCCO3)o2)c1`, the inhibition was -4.83% (inactive) under setting [1] and -2.72% under setting [2].

Consider `Cc1cccc(OCc2nnc(SCC(=O)NCCc3ccccc3)o2)c1`, for which the inhibition was 92.7% (active) under setting [1] and 74.5% under setting [2].

Turning to `O=C(NCc1ccco1)c1cnn2c1NC(c1ccc(Br)cc1)CC2C(F)(F)F` (stereo unspecified), the inhibition was 38.9% (active) under setting [1] and 15.1% under setting [2].

Consider `O=C(CSc1nnc(Cc2ccccc2)o1)Nc1nccs1`, for which the inhibition reads like this: under setting [1], 1.22% (inactive); under setting [2], -3.79%.

As for `Cc1cccc(Nc2nc(N)nc(CN3CCN(c4cccc(Cl)c4)CC3)n2)c1`, the inhibition is, setting by setting: under setting [1], 33.7% (active); under setting [2], 47.4%.

`COC(=O)c1c(NC(=O)c2c(F)c(F)c(F)c(F)c2F)sc2c1CCCCC2`: the inhibition by setting is: under setting [1], 97.4% (active); under setting [2], 93%.

Consider `Cc1ccc(-c2nnc(SCC#CCOC(=O)c3ccco3)o2)cc1`, for which the inhibition runs as follows: under setting [1], 35.7% (active); under setting [2], 20.4%.

Take `Cc1ccc(-c2ccc(OCC(=O)OCc3ccccc3)cc2)cc1`: the inhibition is 53.2% (active) under setting [1] and 82.9% under setting [2].

Take `NC(=O)c1c(NC(=O)c2cccc(F)c2)sc2c1CCC2`: the inhibition is, setting by setting: under setting [1], -2.04% (inactive); under setting [2], -14.1%.

Turning to `CCCCn1c(O)c(/C=C2\C=CC=N2)c(=O)[nH]c1=O`, the inhibition runs as follows: under setting [1], 58.2% (active); under setting [2], 89.6%.

With `CCc1nc2sc(C(=O)NCc3ccc(F)cc3)c(N)c2c(C(F)(F)F)c1C`, the inhibition runs as follows: under setting [1], 41.1% (active); under setting [2], 20.9%.

On to `Clc1ccc(OCc2ccccc2Cl)c(CNC2CCCCC2)c1`, for which the inhibition under setting [1] is 99.2% (active) and the inhibition under setting [2] is 99.3%.

On to `CC(C)(C)c1ccc(C(=O)Nc2nc3ccccc3[nH]2)cc1`, for which the inhibition is, setting by setting: under setting [1], 65.8% (active); under setting [2], 86.5%.

Take `O=S(=O)(Nc1cc(Sc2cccc3cccnc23)c(O)c2ccccc12)c1ccccc1`: the inhibition is 3.26% (active) under setting [1] and 44.3% under setting [2].

Consider `CC(C)(C)c1cc(Cl)ccc1OCCn1ccnc1`, for which the inhibition was 90.4% (active) under setting [1] and 95% under setting [2].

In the case of `CCOC(=O)Cn1cc(C#N)c2cccc(CC)c21`, the inhibition under setting [1] is 14.1% (active) and the inhibition under setting [2] turned out to be 56.3%.

Take `CCn1nnc(NC(=O)COc2ccc(C3CCCCC3)cc2)n1`: the inhibition is, setting by setting: under setting [1], 37% (active); under setting [2], 86.6%.

In the case of `CCN1CCc2c(sc(NC(=O)c3ccccc3)c2-c2nc3ccccc3s2)C1`, the inhibition by setting is: under setting [1], 52.7% (active); under setting [2], 77.8%.

On to `COc1cccc(-c2nnc(NC(=O)c3cccc(F)c3)o2)c1`, for which the inhibition is, setting by setting: under setting [1], 89.3% (active); under setting [2], 93.2%.

Consider `Cc1ccc(-c2csc3nc(SCC(N)=O)n(-c4ccccc4)c(=O)c23)cc1C`, for which the inhibition was 4.1% (inactive) under setting [1] and -0.946% under setting [2].

`COc1cccc(-n2nnnc2S(C)(=O)=O)c1`: the inhibition under setting [1] was 99.7% (active) and the inhibition under setting [2] is 100%.

As for `CC1=NN(c2nc(-c3ccc(Cl)cc3)cs2)C(=O)C1C` (stereo unspecified), the inhibition by setting is: under setting [1], 4.11% (inactive); under setting [2], 7.17%.

In the case of `Cc1cn2c3c(=O)[nH]c(=O)n(C)c3nc2n1CCCNc1ccccc1`, the inhibition is, setting by setting: under setting [1], 34.8% (active); under setting [2], 31.6%.

Regarding `Cc1cccc(C(=O)Nc2sc3c(c2C(=O)N2CCCC2)CCC3)c1`, the inhibition was -0.854% (inactive) under setting [1] and -7.24% under setting [2].

For the compound `O=C(Nc1ccc(Cl)c(C(F)(F)F)c1)c1csc2c1CCCC2`, the inhibition under setting [1] is 1.18% (inactive) and the inhibition under setting [2] came to -27.8%.

In the case of `CCN(CC)c1ccc(NC(=O)c2cnccn2)cc1`, the inhibition under setting [1] was 92.1% (active) and the inhibition under setting [2] came to 96.5%.

On to `CCOC(=O)c1cnc(-n2nc(C)cc2C)nc1Nc1ccc(OC)cc1`, for which the inhibition by setting is: under setting [1], 54% (active); under setting [2], 30.7%.

Regarding `Cc1cc(Nc2ccc(C)c(C)c2)n2ncc(-c3ccccc3)c2n1`, the inhibition under setting [1] is 5.96% (active) and the inhibition under setting [2] amounted to 38.3%.

For the compound `N#Cc1ccc(NC(=O)CSc2ccc(Br)cc2)cc1`, the inhibition reads like this: under setting [1], 8.52% (active); under setting [2], 46.8%.

For `CCOC(=O)C=CC(=O)Nc1nc(-c2ccccc2)cs1`, the inhibition was 41.3% (active) under setting [1] and 56% under setting [2].
